This is one part of a sample in which hits are shown more often than they occur.
GIRK2 activator – GIRK2 channel activators by thallium flux. 34,000 tested, under 10 active. HEK293 GIRK2/NPY4 cells, thallium flux fluorescence. AID 1259324. activation (% efficacy), % for hits at 37.5 µM. P48051;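 active = primary screen hit, no activity in plain HEK293 cells, and in GIRK2-only cells above 5% efficacy rising with concentration; inactive = the rest, including fluorescent compounds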;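 also: efficacy is normalized control-subtracted fluorescence 15 s after thallium addition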
Target sequence (P48051 whole entry, looked up): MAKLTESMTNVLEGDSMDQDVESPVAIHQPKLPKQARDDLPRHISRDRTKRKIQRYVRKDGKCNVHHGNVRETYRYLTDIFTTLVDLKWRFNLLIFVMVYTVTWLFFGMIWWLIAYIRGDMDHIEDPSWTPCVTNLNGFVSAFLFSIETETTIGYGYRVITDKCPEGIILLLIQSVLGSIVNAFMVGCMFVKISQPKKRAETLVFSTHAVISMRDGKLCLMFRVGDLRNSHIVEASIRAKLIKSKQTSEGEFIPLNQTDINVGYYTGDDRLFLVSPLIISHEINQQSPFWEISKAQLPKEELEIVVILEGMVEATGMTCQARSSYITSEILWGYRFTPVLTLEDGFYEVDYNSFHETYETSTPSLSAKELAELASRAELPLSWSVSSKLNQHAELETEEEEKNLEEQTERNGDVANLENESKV
AMPAR-TARP mod – GluA2-stargazin AMPA receptor complex modulation | O88602+P19491 | HEK293 GluA2+stargazin, membrane potential dye (FDSS), glutamate EC50; hits were called plate by plate, in both directions | calls only at 30 µM | hit rate 3.5% among 40,000 | AID 1259245;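 active = any of four per-well response measures lying three or more SD from its plate-wide compound average, in either direction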
Numbers without * were called inactive; i = inactive; . = no result shown; + = active, no number.

SMILES	GIRK2 activator	AMPAR-TARP mod
O=C(Nc1ccc(N2CCCC2=O)cc1)c1cccc(Br)c1	i	i
CCOc1cccc2sc(N(Cc3ccccn3)C(=O)c3ccnn3C)nc12	.	i
COc1ccccc1CNC(=O)CCc1csc(NC(=O)c2ccc(Cl)cc2)n1	i	+
CN1C(=O)C(C)(C)COc2cc(NC(=O)c3ccc4nsnc4c3)ccc21	i	+
COc1ccc(-c2nnc3ccc(OCCNC(=O)C4CC4)nn23)cc1	i	+
Cc1cccc(Nc2ccc(N3CCN(S(=O)(=O)c4c(C)noc4C)CC3)nn2)n1	i	+
COc1ccccc1N1CC(C)Cn2c1nc1c2c(=O)n(Cc2ccc(C)cc2)c(=O)n1C (stereo unspecified)	.	+
Cc1nc(Nc2cccc(F)c2)nc(N2CCOCC2)c1[N+](=O)[O-]	i	i
Cc1cc(-c2nnc(NC(=O)c3nc4ccccc4s3)o2)nn1C	i	+
COc1ccc(Cl)cc1S(=O)(=O)NCCOc1ccc(-c2ccccc2)nn1	i	i
COc1ccc(C)c2sc(NC(=O)c3cc(C)no3)nc12	i	+
COc1ccc(C2(CNC(=O)C3CCN(S(C)(=O)=O)CC3)CCCC2)cc1	i	+
CCc1cc(S(=O)(=O)N2CCN=C2c2ccccc2)ccc1OC	i	+
COc1ccc(C(=O)Nc2nonc2-c2ccccc2)cc1OC	i	i
COc1ccc(-n2nnc3c(N4CCN(C(=O)c5ccccc5C(F)(F)F)CC4)ncnc32)cc1	.	i
CC1CCN(C(=O)CSc2nnc3sc4ccccc4n23)CC1	.	i
Cc1c(Cl)cccc1NC(=O)C(=O)NN1CCN(C)CC1	.	i
COCC(=O)N1CCCc2ccc(NC(=O)Cc3ccccc3Cl)cc21	i	i
Cc1ccc(-c2csc(NC(=O)c3ccc(S(=O)(=O)C(C)C)cc3)n2)cc1	.	i
O=S(=O)(NCCOc1ccc(-c2ccc(F)cc2)nn1)c1ccc(Cl)cc1	i	i
CCn1nnc2c(NCc3ccc4c(c3)OCO4)ncnc21	i	i
O=C(CSc1nc(=O)n(CCO)c2c1CCCC2)NCCc1ccccc1	i	i
COc1cc(NC(=O)C2(c3ccccc3)CCOCC2)c2ncccc2c1	i	i
CC(C)(C)C(=O)NCC(O)c1ccsc1 (stereo unspecified)	i	i
CC(C)(C)c1ccc(OC(=O)N2CCOCC2)cc1	.	i
SMILES	GIRK2 activator	AMPAR-TARP mod
CCSc1nnc(NC(=O)c2nnn(-c3ccccc3)c2C)s1	i	i
COC(=O)c1ccc2c(=O)n(CC(=O)NCc3cccs3)c(=S)[nH]c2c1	i	i
COc1ccccc1N1CCN(CC(O)COc2ccc(NC(C)=O)cc2)CC1 (stereo unspecified)	i	i
O=C(Cn1c(=O)oc2ccccc21)N(CCc1ccccc1)Cc1ccccn1	i	i
COc1cc(C(C)=O)ccc1OCC(=O)N1CCN(c2ccc3nncn3n2)CC1	i	+
Cc1cc(C)c(S(=O)(=O)N(C)c2c(C)cccc2C)cc1N(C)S(=O)(=O)c1ccccc1	.	i
CCc1ccc(NCc2cc3ccc(OC)cc3n(CC(=O)Nc3ccccc3F)c2=O)cc1	.	i
COc1cccc(C(CNC(=O)Cc2cccc3ccccc23)N2CCOCC2)c1 (stereo unspecified)	.	i
Cn1cc(C(=O)N2CCOCC2)cc(NC(=O)c2ccco2)c1=O	.	i
COc1cccc(-n2c(C)cn3c4c(=O)n(CCc5ccccc5)c(=O)n(C)c4nc23)c1	.	i
O=C(NCC1(c2cccs2)CC1)Nc1cccc(C(F)(F)F)c1	i	i
COCC(=O)Nn1cnc2c(cnn2-c2ccc(C)cc2)c1=O	i	i
COc1ccc(S(=O)(=O)NCC(O)c2ccc(C(F)(F)F)cc2)c(C)c1 (stereo unspecified)	i	+
CC(C)(C)c1cc(NC(=O)CSCc2ccccc2)n(CCO)n1	i	+
COc1ccc(S(=O)(=O)NCC2CCN(Cc3ccco3)CC2)cc1OC	i	i
COc1ccc(C)c2sc(N(CCN3CCOCC3)C(=O)c3ccc(Cl)s3)nc12	.	+
C=C(Br)Cn1c(C2CC(=O)N(CCCC)C2)nc2ccccc21 (stereo unspecified)	i	i
Cc1cccc2sc(NC(=O)c3ccc(=O)n(Cc4ccc(Cl)cc4)c3)nc12	i	i
CCCNC(=O)CCCCn1c(=O)c2ccccc2n(CC(=O)Nc2ccccc2Cl)c1=O	i	+
CCCCCCCCn1c(C)c(C)n2c3c(=O)n(C)c(=O)n(C)c3nc12	i	i
CCN(CC)C(=O)CCCCCn1c(=S)[nH]c2ccccc2c1=O	.	+
CC(=O)Cn1c(=O)c2c(nc3n(-c4ccc(C)cc4C)c(-c4ccccc4)cn23)n(C)c1=O	.	i
CCn1c(SCC(=O)N2CCN(C(c3ccccc3)c3ccccc3)CC2)nc2ccccc2c1=O	.	+
Cc1c(C)n2c3c(=O)n(CCCc4ccccc4)c(=O)n(C)c3nc2n1C(C)C	i	+
COC(=O)CCc1c(C)nn(-c2nc(C)cc(=O)[nH]2)c1C	i	i
SMILES	GIRK2 activator	AMPAR-TARP mod
Cc1cccn2c(=O)c(C=NCCO)c(NCc3ccco3)nc12	.	+
CC1CC(C)CN(S(=O)(=O)c2c(F)cccc2F)C1 (stereo unspecified)	.	+
O=C(NCCc1csc(-c2ccc(F)cc2)n1)NCc1cccs1	i	i
O=C(Nc1cccc(N2CCCC2=O)c1)c1ccc2c(c1)OCO2	.	i
C=CCn1c(SCC(=O)NCC2CCCO2)nc2scc(-c3ccc(Cl)cc3)c2c1=O (stereo unspecified)	i	i
Cc1ccc(S(=O)(=O)Nc2nc(CCC(=O)Nc3cccc(Cl)c3)cs2)cc1	i	+
COc1cn(CC(=O)Nc2cccc(Cl)c2)c(CSc2nnc(C)s2)cc1=O	i	i
COC(=O)C1=C(C)NC(=O)NC1c1ccccc1OCc1ccccc1 (stereo unspecified)	.	i
CC1CCN(c2nc3c(c(=O)[nH]c(=O)n3C)n2CC(O)COc2ccc(Cl)cc2)CC1 (stereo unspecified)	.	i
OC(COc1ccc(-c2ccccc2)cc1)CN1CCN(c2ccccn2)CC1 (stereo unspecified)	.	i
CCOC(=O)c1ccccc1NC(=O)CN1CCCN(Cc2cc(C)ccc2C)S1(=O)=O	i	+
COc1ccc(S(=O)(=O)NCCOc2ccc(-c3ccc(F)cc3)nn2)cc1F	i	+
COc1ccc(C(=O)Nc2ccc([N+](=O)[O-])cn2)cc1OC	.	+
O=C(Nc1cccc(N2CCCCC2=O)c1)C(=O)NC1CCCCCC1	i	i
COc1ccc(-c2c(NC(=O)c3ccco3)sc3ccccc3c2=O)cc1OC	i	+
COCCNC(=O)C(=O)Nc1ccc(-c2nnc(Nc3ccc(OC)cc3)s2)cc1	i	i
Cc1cc(C)c2c(n1)nn1c(NCCN3CCOCC3)cc(C)nc21	i	+
O=C(NCCc1ccccc1)c1ncccn1	i	.

Bioassay records from PubChem.
